As usually defined, the inhibition is the change of the read-out against control, counted positive when it falls.

In PubChem BioAssay one finds growth inhibition, inhibition and outcome data, which are given here for 20 molecules.

Experiment [1] can be described thus: antimalarial activity against Dd2 strain (AID 2302;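 active = growth inhibition above 50% at the single 2 µM test dose, taken to imply half-maximal potency below 2 µM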;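 also: 0% = DMSO untreated growth and 100% = chloroquine plus artemisinin killed control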). Particulars: P. falciparum Dd2 in RBCs, LDH growth readout, 72 h; at 2 µM; stronger effect = higher value.
The nature of experiment [2]: HepG2 cytotoxicity, primary screen, cytotoxicity control for P. falciparum antimalarial project, cell-based, ATP luminescence (AID 2303;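 active = inhibition above 50%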;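 also: 0% = DMSO wells and 100% = digitonin-killed cells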). To be noted: HepG2 viability, 24-48 h, at 10 µM, stronger effect = higher value.
In experiment [3] the target is L-lactate dehydrogenase (Plasmodium falciparum (isolate CDC / Honduras)) (UniProt Q27743). The experiment is described as follows: PfLDH activity inhibition – cell lysate, 3D7 strain, counter-screen for P. falciparum growth inhibition project (AID 2304).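 Also: 0% = vehicle and 100% = reference inhibitor.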 To be noted: P. falciparum 3D7 crude extract, LDH APAD/NBT absorbance; at 2 µM; stronger effect = higher value.
A short description of experiment [4]: inhibition of 3D7 malaria parasite growth – strain 3D7 (AID 2306).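 Also: 0% = DMSO wells and 100% = chloroquine plus artemisinin control wells.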 To be noted: P. falciparum 3D7 erythrocytic growth, LDH absorbance, 72 h; at 2 µM; stronger effect = higher value.
The target in experiment [5] is Calcium-dependent protein kinase 1 (Plasmodium falciparum (isolate 3D7)) (UniProt P62344). The experiment is described as follows: PfCDPK1 kinase inhibitors, biochemical, TCAMS library (AID 1159585; cut-off not given, nearly all actives have IC50 up to about 0.98 µM;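 also: inhibitors leave more ATP so luminescence rises with inhibition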). To be noted: recombinant PfCDPK1, Kinase-Glo ATP depletion luminescence.
The target in experiment [6] is Plasmodium falciparum protein kinase 6 (PK6, PF3D7_1337100) (UniProt Q8IDW1). Briefly: PfPK6 kinase inhibitors, biochemical, TCAMS library (AID 1159586). Particulars: recombinant PfPK6, Kinase-Glo ATP depletion luminescence. For orientation: Kinase-Glo reads ATP consumption through a luciferase reaction.
The target of experiment [7] is Protein kinase 7 (PK7), Plasmodium falciparum 3D7 (PF3D7_0213400) (UniProt Q7YTF7). The experiment is described as follows: inhibition of Plasmodium PK7 catalytic activity – biochemical, TCAMS antimalarial set, Kinase-Glo luminescence (AID 1159587). Particulars: recombinant PfPK7, Kinase-Glo ATP depletion luminescence.
Experiment [8] addresses Calcium-dependent protein kinase 4 (Plasmodium falciparum (isolate 3D7)) (UniProt Q8IBS5). Briefly: PfCDPK4 kinase inhibitors, biochemical, TCAMS library (AID 1159588; cut-off not given, nearly all actives have IC50 up to about 0.91 µM). Particulars: recombinant PfCDPK4, Kinase-Glo ATP depletion luminescence.

Structures are written as SMILES. A number with no mark means an inactive call. For some of these results: Measured potencies and affinities stand elsewhere. Activity calls are given as the source filed them. Unless noted, no rule for the calls is given here.

Sequence of L-lactate dehydrogenase (Plasmodium falciparum (isolate CDC / Honduras)) (Q27743 whole entry, looked up): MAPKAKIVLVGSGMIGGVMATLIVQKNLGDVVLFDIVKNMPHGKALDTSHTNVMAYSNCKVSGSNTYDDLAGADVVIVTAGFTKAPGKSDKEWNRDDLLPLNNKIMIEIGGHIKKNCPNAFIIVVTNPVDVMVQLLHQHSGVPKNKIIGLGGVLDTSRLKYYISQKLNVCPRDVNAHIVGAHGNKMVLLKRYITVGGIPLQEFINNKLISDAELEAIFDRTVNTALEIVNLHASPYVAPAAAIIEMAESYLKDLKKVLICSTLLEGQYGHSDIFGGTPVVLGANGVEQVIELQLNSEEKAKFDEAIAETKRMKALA
Sequence of Plasmodium falciparum protein kinase 6 (PK6, PF3D7_1337100) (Q8IDW1 1-305): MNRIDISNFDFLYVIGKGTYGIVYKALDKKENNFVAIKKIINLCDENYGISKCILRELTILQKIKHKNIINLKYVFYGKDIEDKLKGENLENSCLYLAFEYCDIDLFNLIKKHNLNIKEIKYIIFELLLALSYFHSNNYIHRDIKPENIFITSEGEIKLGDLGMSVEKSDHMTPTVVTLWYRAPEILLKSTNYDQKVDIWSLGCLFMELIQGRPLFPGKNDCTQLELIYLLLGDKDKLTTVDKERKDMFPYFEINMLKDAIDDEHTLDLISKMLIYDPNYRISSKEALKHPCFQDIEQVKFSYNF
Sequence of Calcium-dependent protein kinase 4 (Plasmodium falciparum (isolate 3D7)) (Q8IBS5 whole entry, looked up): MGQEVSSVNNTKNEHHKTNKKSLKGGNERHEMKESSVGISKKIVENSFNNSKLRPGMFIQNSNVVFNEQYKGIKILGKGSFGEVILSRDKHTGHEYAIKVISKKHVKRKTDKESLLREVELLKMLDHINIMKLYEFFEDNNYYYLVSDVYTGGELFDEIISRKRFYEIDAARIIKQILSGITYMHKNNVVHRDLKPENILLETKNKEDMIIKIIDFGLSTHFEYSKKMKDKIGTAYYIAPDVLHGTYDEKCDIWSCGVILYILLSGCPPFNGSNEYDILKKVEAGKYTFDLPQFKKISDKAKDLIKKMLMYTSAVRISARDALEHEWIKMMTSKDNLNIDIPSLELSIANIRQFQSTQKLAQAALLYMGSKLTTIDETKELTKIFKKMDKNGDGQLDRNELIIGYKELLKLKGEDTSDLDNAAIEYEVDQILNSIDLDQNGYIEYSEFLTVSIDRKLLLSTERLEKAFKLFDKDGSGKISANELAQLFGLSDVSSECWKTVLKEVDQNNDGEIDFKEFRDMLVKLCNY
Sequence of Calcium-dependent protein kinase 1 (Plasmodium falciparum (isolate 3D7)) (P62344 whole entry, looked up): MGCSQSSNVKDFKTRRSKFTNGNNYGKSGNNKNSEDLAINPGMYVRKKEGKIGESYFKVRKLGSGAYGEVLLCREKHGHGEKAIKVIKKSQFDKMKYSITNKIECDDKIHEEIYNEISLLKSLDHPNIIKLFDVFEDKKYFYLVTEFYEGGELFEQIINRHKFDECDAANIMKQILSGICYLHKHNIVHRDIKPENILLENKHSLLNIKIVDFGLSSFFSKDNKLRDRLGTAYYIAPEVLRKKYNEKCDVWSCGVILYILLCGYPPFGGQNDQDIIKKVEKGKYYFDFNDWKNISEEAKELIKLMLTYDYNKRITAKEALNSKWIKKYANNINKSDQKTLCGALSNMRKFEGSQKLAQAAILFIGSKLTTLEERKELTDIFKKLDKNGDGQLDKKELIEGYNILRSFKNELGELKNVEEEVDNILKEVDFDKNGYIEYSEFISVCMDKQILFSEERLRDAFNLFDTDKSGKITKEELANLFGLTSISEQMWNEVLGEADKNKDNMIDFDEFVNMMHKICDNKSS
Sequence of Protein kinase 7 (PK7), Plasmodium falciparum 3D7 (PF3D7_0213400) (Q7YTF7 1-343): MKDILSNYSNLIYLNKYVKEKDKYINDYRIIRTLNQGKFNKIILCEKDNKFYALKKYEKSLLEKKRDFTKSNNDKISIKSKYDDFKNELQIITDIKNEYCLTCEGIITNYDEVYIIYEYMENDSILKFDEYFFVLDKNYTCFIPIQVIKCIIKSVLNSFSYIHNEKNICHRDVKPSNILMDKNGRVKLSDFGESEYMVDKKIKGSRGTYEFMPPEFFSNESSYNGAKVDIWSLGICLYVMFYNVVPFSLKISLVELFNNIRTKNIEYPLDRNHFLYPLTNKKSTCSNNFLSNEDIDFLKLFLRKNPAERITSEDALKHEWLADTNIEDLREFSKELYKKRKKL

Consider `COc1ccc(-c2cc(-c3nc4ccc(CN)cc4[nH]3)c(=O)n(C)c2)cc1OC`, for which the results for the growth inhibition in experiment [1] and in experiment [4] were 56% (active) and 85% (active), respectively. For the same molecule, the inhibition in experiment [2] was -12%; in experiment [3] it was 4%. Also, the result in experiment [5], in experiment [6], in experiment [7] and in experiment [8] was inactive.
In the case of `CCCCc1ccc(C(=O)NC2CCN(C[C@H](O)c3ccnc4ccc(OC)cc34)CC2)cc1`, the growth inhibition is 22% in experiment [1] and 91% (active) in experiment [4]. Moreover, the figures for the inhibition in experiment [2] and in experiment [3] were 24% and -1%, respectively. The outcome in experiment [5], in experiment [6], in experiment [7] and in experiment [8] was inactive.
Turning to `COc1ccc(NC(=O)Nc2ccc(-c3ccc(-c4nc5ccccc5[nH]4)cc3)cc2)cc1`, the growth inhibition in experiment [1] is 27%; in experiment [4] it was 100% (active). Besides, the inhibition is 22% in experiment [2] and 5% in experiment [3]. Also, the result in experiment [5], in experiment [6], in experiment [7] and in experiment [8] was inactive.
As for `O=C(Nc1ccc(C(=O)OC[C@@H]2CCCN3CCCC[C@H]23)cc1)c1ccc(Cl)c(Cl)c1`, the growth inhibition in experiment [1] was 37%; in experiment [4] it was 99% (active). Moreover, the figures for the inhibition in experiment [2] and in experiment [3] were 20% and 0%, respectively. Also, the outcome in experiment [5], in experiment [6], in experiment [7] and in experiment [8] was inactive.
For `COc1ccc(-c2cc3ncnc(N4CCN(CCN5CCCC5)CC4)c3s2)cc1`, the growth inhibition was 90% (active) in experiment [1] and 98% (active) in experiment [4]. Further, the inhibition in experiment [2] is 22%; in experiment [3] it was -2%. Besides, the result in experiment [5], in experiment [6], in experiment [7] and in experiment [8] was inactive.
Regarding `COc1ccc2c(c1)Sc1ccccc1C(N1CCN(CCO)CC1)C2` (stereo not given), the growth inhibition in experiment [1] is 4%; in experiment [4], 95% (active). Also, the inhibition is 11% in experiment [2] and -3% in experiment [3]. Also, the result in experiment [5], in experiment [6], in experiment [7] and in experiment [8] was inactive.
For `CCC(C)CC(=O)Nc1ccc(OC)c(S(=O)(=O)N[C@@H]2CCN(C#N)C2)c1` (stereo not given in full), the growth inhibition in experiment [1] is 77% (active); in experiment [4], 94% (active). Moreover, the figures for the inhibition in experiment [2] and in experiment [3] were 16% and 0%, respectively. In addition, the result in experiment [5], in experiment [6], in experiment [7] and in experiment [8] was inactive.
On to `O=C(Nc1cccc(-c2cccc(-c3nc4ccc(C(F)(F)F)cc4[nH]3)c2)c1)Nc1ccc(F)c(F)c1F`, for which the growth inhibition was 100% (active) in experiment [1] and 99% (active) in experiment [4]. The inhibition in experiment [2] is 71% (active); in experiment [3] it was 6%. Further, the result in experiment [5], in experiment [6], in experiment [7] and in experiment [8] was inactive.
As to `O=S(=O)(Nc1cccc(CCN2CCC(N3CCCCC3)CC2)c1)c1ccc(Cl)cc1`, the growth inhibition was 23% in experiment [1] and 94% (active) in experiment [4]. Besides, the inhibition in experiment [2] was 18%; in experiment [3], -1%. Further, the result in experiment [5], in experiment [6], in experiment [7] and in experiment [8] was inactive.
With `CN1CCCC1CNS(=O)(=O)c1ccc(C(=O)NCC2CC2)cc1` (stereo not given), the growth inhibition is -7% in experiment [1] and 91% (active) in experiment [4]. The inhibition in experiment [2] was 17%; in experiment [3] it was -1%. In addition, the outcome in experiment [5], in experiment [6], in experiment [7] and in experiment [8] was inactive.
For `O=C(Cc1ccccc1)NC(CCN1CCC(O)(c2cccc(C(F)(F)F)c2)CC1)c1ccc(Cl)c(Cl)c1` (stereo not given), the growth inhibition in experiment [1] was 32%; in experiment [4], 96% (active). In addition, the values for the inhibition in experiment [2] and in experiment [3] were 25% and 1%, respectively. For the same molecule, the outcome in experiment [5], in experiment [6], in experiment [7] and in experiment [8] was inactive.
As to `c1ccc(CNCCn2c(-c3ccc4c(c3)CCO4)nc3c(N4CCCC4)cccc32)cc1`, the growth inhibition was 85% (active) in experiment [1] and 82% (active) in experiment [4]. Moreover, the inhibition in experiment [2] was 9%; in experiment [3], -4%. Besides, the outcome in experiment [5], in experiment [6], in experiment [7] and in experiment [8] was inactive.
As to `COc1ccc2ncc(F)c(CCN3C[C@H](CNCc4ccc(F)cc4)[C@H](O)C3)c2n1`, the growth inhibition in experiment [1] is 21%; in experiment [4], 93% (active). In addition, the inhibition in experiment [2] was 38%; in experiment [3] it was -1%. The outcome in experiment [5], in experiment [6], in experiment [7] and in experiment [8] was inactive.
Take `O=C(Nc1ccc(O)c(-c2nc3ccccc3[nH]2)c1)c1ccc([N+](=O)[O-])cc1`: the figures for the growth inhibition in experiment [1] and in experiment [4] were 45% and 97% (active), respectively. Moreover, the inhibition in experiment [2] is -2%; in experiment [3] it was -6%. Also, the outcome in experiment [5], in experiment [6], in experiment [7] and in experiment [8] was inactive.
Consider `CCCCCCN1CCCN(Cc2ccc(C(=O)Nc3ccc(C(C)C)cc3)cc2)CC1`, for which the values for the growth inhibition in experiment [1] and in experiment [4] were 50% (active) and 93% (active), respectively. The inhibition in experiment [2] was 40%; in experiment [3] it was -4%. Besides, the result in experiment [5], in experiment [6], in experiment [7] and in experiment [8] was inactive.
As for `COC(=O)c1ccc2c(c1)nc(Nc1cccc(F)c1)n2CC(O)c1ccccn1` (stereo not given), the values for the growth inhibition in experiment [1] and in experiment [4] were 96% (active) and 99% (active), respectively. Moreover, the inhibition in experiment [2] is -7%; in experiment [3], -1%. Besides, the outcome in experiment [5], in experiment [6], in experiment [7] and in experiment [8] was inactive.
Turning to `CN1CCC(NCc2cccc(-c3ccc(S(=O)(=O)NCc4ccccc4)c(F)c3)c2)CC1`, the growth inhibition in experiment [1] and in experiment [4] was 99% (active) each time. Besides, the inhibition was 94% (active) in experiment [2] and -8% in experiment [3]. For the same molecule, the outcome in experiment [5], in experiment [6], in experiment [7] and in experiment [8] was inactive.
`COc1cc(Cc2cnc(N)nc2N)cc(OCCn2ccccc2=O)c1OC`: the growth inhibition in experiment [1] is -3%; in experiment [4] it was 97% (active). Also, the inhibition in experiment [2] is 4%; in experiment [3], 2%. The outcome in experiment [5], in experiment [6], in experiment [7] and in experiment [8] was inactive.
Consider `COc1cc(F)c2ncc(Cl)c(CCN3CCC(NCc4ccc5c(c4)OCCO5)CC3)c2c1`, for which the values for the growth inhibition in experiment [1] and in experiment [4] were 92% (active) and 97% (active), respectively. The inhibition in experiment [2] was 35%; in experiment [3], -7%. The outcome in experiment [5], in experiment [6], in experiment [7] and in experiment [8] was inactive.
`Cc1[nH]c(C)c(C(F)(F)F)c(=O)c1-c1ccc(Oc2ccc(OC(F)(F)F)cc2)cc1`: the values for the growth inhibition in experiment [1] and in experiment [4] were 96% (active) and 97% (active), respectively. The results for the inhibition in experiment [2] and in experiment [3] were 0% and -6%, respectively. The result in experiment [5], in experiment [6], in experiment [7] and in experiment [8] was inactive.
